Experimental data from PubChem BioAssay (NCI).
The panel holds about 79,000 compounds, 15% with a hit somewhere; the sample as a whole holds those more often. No stated cut-off is given here; in the data, active means growth inhibition above about 70%; inactive means the rest.

Experiments:
[1] = NCI Yeast Anticancer Drug Screen. Data for the rad50 strain (AID 155);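 further: 0% = growth of vehicle-only cultures of the same strain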; conditions: S. cerevisiae rad50 strain growth inhibition; at 50.0 µM; active compounds read high
Method in brief: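 Yeast carrying a defined DNA repair defect were exposed to test compounds, and growth was compared with vehicle-treated controls to give percent inhibition.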

[2] = NCI Yeast Anticancer Drug Screen. Data for the mec2-1 strain (AID 157); conditions: S. cerevisiae mec2-1 strain, at 50.0 µM, active compounds read high
Method in brief: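 Compounds were applied to mec2-1 yeast cells. Their growth was then compared with that of vehicle-treated cultures to give growth inhibition.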

[3] = NCI Yeast Anticancer Drug Screen. Data for the sgs1 mgt1 strain (AID 161);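 further: 0% = growth of cultures given vehicle only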; conditions: S. cerevisiae sgs1 mgt1 strain, at 50.0 µM, active compounds read high
Method in brief: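 Compounds are added to genetically altered yeast, and growth is compared with cultures given vehicle alone to give percent inhibition.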

[4] = NCI Yeast Anticancer Drug Screen. Data for the cln2 rad14 strain (AID 165);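 further: 0% = growth equal to vehicle treated cultures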; conditions: S. cerevisiae cln2 rad14 strain, at 50.0 µM, active compounds read high
Method in brief: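 Strain: cln2 rad14 yeast, altered in cell cycle control and DNA damage repair. Read-out: growth inhibition vs vehicle.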

[5] = NCI Yeast Anticancer Drug Screen. Data for the bub3 strain (AID 167); conditions: S. cerevisiae bub3 mutant strain, at 50.0 µM, active compounds read high
Method in brief: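 Compounds were applied to a genetically altered yeast strain carrying a cell-cycle control defect. Growth inhibition was scored against vehicle-treated controls.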

[6] = NCI Yeast Anticancer Drug Screen. Data for the mlh1 rad18 strain (AID 175); conditions: S. cerevisiae mlh1 rad18 strain growth inhibition; at 50.0 µM; active compounds read high
Method in brief: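 A repair-deficient yeast strain is exposed to test compound, and growth is scored relative to vehicle-treated controls.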

Measured: growth inhibition

Cc1cc2nc(/N=C/c3nc(O)c(C)[nH]3)[nH]c2cc1C
inactive: [1] 33.2% | [2] 22.4% | [3] 59% | [4] 20.4% | [5] 14.1% | [6] 56%

OCC1OC(O)C(N=Cc2ccc3c(c2)OCO3)C(O)C1O (stereo unspecified)
inactive: [1] 13.7% | [2] -14.6% | [3] -14.2% | [4] 1.45% | [5] -20.6% | [6] -19.9%

COc1c(NC(=O)c2c(Br)c(Br)c(Br)c(Br)c2C(=O)O)cccc1[N+](=O)[O-]
inactive: [1] 1.5% | [2] 6.65% | [3] 7.65% | [4] -4.2% | [5] -1.2% | [6] 17.1%

N=C(N)c1ccc(OCCOc2cccc(N)c2)cc1
inactive: [1] 3.35% | [2] -15.8% | [3] 11.2% | [4] -39% | [5] -5% | [6] 13.5%

COC(=O)/C=C/C1C2C3(CCC(C)C12C)OCCS3 (stereo unspecified)
inactive: [1] -23.4% | [2] -14.2% | [3] -4.45% | [4] -5.3% | [5] -6.95% | [6] -30.1%

CCN(CC)S(=O)(=O)Nc1c(C)n(C)n(-c2ccccc2)c1=O
inactive: [1] -5.6% | [2] -17.2% | [3] -4.05% | [4] -3.7% | [5] -2% | [6] 14%

Cc1cc2ncn(C3CCCCO3)c2cc1C (stereo unspecified)
inactive: [1] 8.25% | [2] -10.8% | [3] -9.4% | [4] 13.3% | [5] 3.85% | [6] -26.4%

c1cn(C23C4C5C6C4C2C6C53)cn1 (stereo unspecified)
inactive: [1] 2.65% | [2] -11.2% | [3] 2.5% | [4] 18.1% | [5] -6% | [6] 15.9%

O=C(O)C(c1ccccc1)C(O)C1CCCC1 (stereo unspecified)
inactive: [1] -2.9% | [2] -11.1% | [3] 1.05% | [4] -10.8% | [5] -7.3% | [6] -4.45%

COC(=O)C(Cc1nc2ccccc2[nH]c1=O)/C(=N\NC(C)(C)C)C(=O)Nc1c(C)cc(Br)cc1C (stereo unspecified)
inactive: [1] 17.2% | [2] -4.55% | [3] 5.9% | [4] -35.8% | [5] 3.7% | [6] -3%

COc1ccc2c(Cl)ccnc2c1OC
inactive: [1] 15.3% | [2] 6.1% | [3] 10.9% | [4] -15% | [5] 23.4% | [6] 21.8%

CC(=O)C[n+]1ccccc1Oc1ccccc1
inactive: [1] 5.9% | [2] 4.15% | [3] 4.25% | [4] 11.2% | [5] 12.8% | [6] 3.75%

CCCOC(=O)c1ccccc1C(=O)OC1CCCCC1
inactive: [1] 8% | [2] -2.05% | [3] 9.2% | [4] -18% | [5] -2.4% | [6] -8.65%

N#CC1(NC2CCCCC2)CCN(Cc2ccccc2)CC1
inactive: [1] -5.5% | [2] -11.9% | [3] -6.1% | [4] 4.1% | [5] -7.5% | [6] -1.75%

CCOC(=O)C1(O)c2ccccc2NC(=S)N1CC(Br)CBr (stereo unspecified)
inactive: [1] 19.9% | [2] -60.3% | [3] 15.8% | [4] -7.6% | [5] 2.35% | [6] 32.6%

Clc1ccc(C(Cl)(c2ccc(Cl)cc2)C(Cl)(Cl)Cl)cc1
inactive: [1] -14.1% | [2] -14.4% | [3] -7.4% | [4] -6.2% | [5] 32.9% | [6] 11.8%

COc1cc(O)c2c(c1)C(=O)C1=C(C2=O)[C@@H](C)OC(C)C1 (stereo partly specified)
inactive: [1] -4.3% | [2] 10.2% | [3] 19.9% | [4] 11.1% | [5] 12.8% | [6] 19.8%

CCc1nc(N)nc(N)c1-c1ccc2nnn(O)c2c1
inactive: [1] -11.8% | [2] -7.45% | [3] -4.8% | [4] -40% | [5] 0% | [6] -3.1%

CC(=O)N/N=C/c1ccc([N+](=O)[O-])s1
inactive: [1] 13.3% | [2] 15.1% | [3] 33.3% | [4] -11.8% | [5] 3.55% | [6] 45.5%

Cc1ccc(S/C=C/Sc2ccc(C)cc2)cc1
inactive: [1] 15.1% | [2] 8.15% | [3] 3.55% | [4] -14.6% | [5] 22.9% | [6] 36%

O=C1/C(=C/c2cccs2)CCc2ccccc21
inactive: [1] 20.6% | [2] -12.4% | [3] 6.05% | [4] -16.1% | [5] 9.7% | [6] 31.9%
